Data published in PubChem BioAssay AID925 (National Center for Advancing Translational Sciences (NCATS), 2007).
“And” between values parts separate entries of the source, which are not always exact repeats. Equal entries are not always repeated. The campaign covered roughly 65,000 compounds. About 40 (0.06%) were called active. Calls come from the whole dose curve; as a rule, active = well fitted activation curve with a large enough effect; inconclusive = small, poorly fitted or top-dose-only effect; inactive = flat fitted curve, though single readings scatter. The sample as a whole holds a higher share of actives than the screen did.

test: qHTS Assay for Modulators of Hemoglobin Beta Chain Splicing; conditions: HBB splicing reporter cell assay, EGFP reporter with mutant IVS2-654 intron; Potency: activation; series mostly up to 46.1 µM; activation: at the top concentration; note: 0% is about no effect
In short: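 Compounds were applied for 2 days to HeLa EGFP-654 cells, 500/well in Optimem with 2% FCS. The reporter's EGFP is disrupted by mis-splicing of beta-globin intron IVS2-654. Readout: summed well GFP fluorescence from 488 nm laser scanning; reference was 500 nM antisense […] 654 PNA.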

activation, inactive:
COc1ccc(OC)c([C@H](O)CNC(=O)CN)c1 1.06% [at 20.6 µM, normalised to 500 nM splice-correcting PNA], COc1ccc(CNc2ncncc2-c2ccccc2OC)c(OC)c1 -2.4%, CCCn1c(-c2ccc(F)cc2)nc2c(NCC3CCCN3CC)nc(C)nc21 (stereo unspecified) 0.529%, c1ccc(CSCCc2ccncc2)cc1 2.45% [at 9.22 µM, normalised to 500 nM splice-correcting PNA], CC(C)(C)c1ccc(OC2C=CC(C#Cc3ccccc3)OC2CO)cc1 (stereo unspecified) -0.074% [at 9.22 µM, normalised to 500 nM splice-correcting PNA], Cn1c(=O)n2n(c1=O)[C@H]1[C@H](O)[C@H]3O[C@H]3C(=O)[C@H]1CC2 0.301% [at 9.22 µM, normalised to 500 nM splice-correcting PNA], COC(=O)[C@@]1(Cc2ccc(OC)cc2)[C@H]2c3cc(C(=O)N4CCCC4)n(Cc4ccc(C(F)(F)F)nc4)c3C[C@H]2CN1C(=O)c1ccccc1 0.0479%, COc1ccc(CNc2ncnc3ccc(-c4cccnc4)cc23)c(OC)c1 -0.216%, O=C(O)[C@@H](O)Cc1ccccn1 2.62% [at 9.22 µM, normalised to 500 nM splice-correcting PNA], N#Cc1cccc(-c2nc3cnc(N4CCNCC4)nc3n(C3CC3)c2=O)c1 -0.0364%, c1ccc(CNc2ncncc2-c2cccnc2)cc1 -0.097%, C=CC(=C)CCC=C(C)C 0.0276%, O=C(c1csnn1)N1CCC[C@@]2(CCN(Cc3nccs3)C2)C1 1.83%, CC(=O)N1CCC2(CC1)CCN(c1ccncc1)CC2 -0.407%, CC(=O)/C(C)=N\O 0.887%, CCCn1c(C)nc2c(NCCCCN(CC)CC)nc(C)nc21 -0.385%, COc1ccc(-c2nc3cnc(OC)nc3n(Cc3ccc(F)cc3)c2=O)cc1 -0.0985%, C[C@H]1O[C@@H](CC(=O)O)Cc2c1c(O)c1c(O)cc(-c3cc(=O)c4c(=O)c5c(c(=O)c=4c3=O)C[C@H](CC(=O)O)O[C@@H]5C)c(O)c1c2O 4.76% [at 9.22 µM, normalised to 500 nM splice-correcting PNA], COc1ccc(Br)c2c1C[C@H](C(=O)O)CC2 3.18% [at 9.22 µM, normalised to 500 nM splice-correcting PNA], CO[C@H]1COC(=O)CCC[C@@H](C)[C@H](OC)COC(=O)[C@@H](C)NC(=O)C/C=C\[C@@H]1C 1.62% [at 9.22 µM, normalised to 500 nM splice-correcting PNA], CCON=C1C(C)(C)C(C)(C)C(C)(C)C1(C)C 1.16% [at 9.22 µM, normalised to 500 nM splice-correcting PNA], CS(=O)(=O)N1CCC[C@@]2(CCN(c3ccncc3)C2)C1 0.825%, O=C(c1cnccn1)N1CCC2(CCN(Cc3cc(C(F)(F)F)cc(C(F)(F)F)c3)CC2)CC1 -0.133%, Cc1cccc(Br)c1 1.71%, Nc1ccccc1N 1.59%, COC(=O)[C@@H]1CC[C@H](C)[C@@H](c2ccc(C)cc2)N1C(=O)c1ccc(/C=N\O[C@@H](C)c2cn([C@H](CO)Cc3ccccc3)nn2)cc1 0.582% [at 9.22 µM, normalised to 500 nM splice-correcting PNA] and -0.794% [at 9.22 µM, normalised to 500 nM splice-correcting PNA], CC(C)(C)[Si](OCC[C@@H]1C[C@@]1(C)[C@@H](NP(=O)(c1ccccc1)c1ccccc1)c1ccccc1)(c1ccccc1)c1ccccc1 -1.23%, COC(=O)[C@@]1(Cc2ccccc2)[C@H]2c3cc(C(=O)N(C)C)n(CCSCCO)c3C[C@H]2CN1C(=O)c1ccccc1 -0.366%, Brc1cc(Br)c(Oc2cc(Br)c(Br)cc2Br)cc1Br -0.0225%, CCn1ccnc1C[C@@H]1COc2ccccc2O1 1.64%, COC(=O)c1ccc(C(NC(=O)OCc2ccccc2)/C(C)=C/[C@@H](C)C(=O)NCc2cc(C)on2)cc1 (stereo partly specified) 0.55%, COc1cccc(Cn2c(=O)c(CCc3ccccc3)nc3cnc(N(C)C)nc32)c1 1.77%, O=C1C(c2[nH]c3ccccc3c2O)=Nc2ccccc21 0.742%, Cc1cccc(C(=O)O)c1[N+](=O)[O-] -0.133%, CN(C)C(=O)/N=N\C(=O)N(C)C 0.247%, CC(C)(C)NCC[C@@H](O)c1cc(C(F)(F)F)nc2c(C(F)(F)F)cccc12 0.766% [at 9.22 µM, normalised to 500 nM splice-correcting PNA]
